# Screening data deposited in PubChem BioAssay by National Center for Advancing Translational Sciences (NCATS).
# HepG2 viability: qHTS for Inhibitors of TGF-b: Cytotox Counterscreen; HepG2 CAGA-GFP viability, ATP luminescence, 18 h; Potency, µM (highest dose often 46.1 µM), without a hit: top-dose activity change, negative = cytotoxicity, actives largely listed as cytotoxic; 410,000 tested, 0.76% active; AID 588856, 2011; also: potency is read from the fitted curve at half-maximal effect
#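 CellTiter-Glo luminescence gave cytotoxicity after 18 hours at 37 degrees C. The cells were HepG2 CAGA-GFP in 1% FBS DMEM, stimulated with 500 pg/mL TGF-beta after compound addition. %Activity was normalised to no-cell wells (complete cell-killing) and DMSO (no toxicity), and curves were fitted and classified.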
# TDP1 cell noCPT: qHTS for Inhibitors of human tyrosyl-DNA phosphodiesterase 1 (TDP1): qHTS in cells in absence of CPT; DT40 Tdp1-/- hTDP1 cells, no CPT, ATP luminescence, 48 h; Potency, µM (titrated, usually from 46.2 µM), inactives show at the highest dose activity change, negative = growth inhibition, hits mostly inhibitors; 420,000 tested, 15% active; also: potency is read from the fitted curve at half-maximal effect; % is scaled to controls: 0 for no effect and ±100 for the full control effect; nearly all actives have a fitted effect of over 55% in size
#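 DT40 Tdp1-/-;hTDP1 cells, no CPT (DMSO vehicle only), 400 cells/well; compounds pin-transferred; ≥48 hr, 37 °C; CellTiter-Glo 30 min RT dark, luminescence read.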
# IL1B secr inh: qHTS for Inhibitors of Inflammasome Signaling: IL-1-beta AlphaLISA Primary Screen | THP-1 LPS/ATP IL-1B secretion, AlphaLISA, 16 h; active compounds read low | 360,000 tested, 4.7% active | AID 743279, 2014 | activity change, % at 57.5 µM; in the data active = activity change below about -50%; inconclusive = mostly about -30% to -49%; also: % is scaled to controls: 0 for no effect and ±100 for the full control effect
#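 THP-1 cells pretreated 1 hr with compounds (up to 57.5 uM final), then stimulated with LPS (250 ng/mL final) plus ATP (1.25 mM final); secreted IL-1B measured by AlphaLISA after 16 hr, decreased signal indicating inhibition.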
# S-ASM inh: Inhibitors of Secretory Acid Sphingomyelinase (S-ASM): qHTS. placental ASM, HMU-PC fluorogenic substrate, 60 min. 340,000 tested, 0.006% active. Potency, µM (top dose mostly 57.5 µM), without a hit: at the highest dose activity change, negative = inhibition, hits mostly inhibitors; also: potency is read from the fitted curve at half-maximal effect
# Target sequence (P17405 47-631 limits assumed): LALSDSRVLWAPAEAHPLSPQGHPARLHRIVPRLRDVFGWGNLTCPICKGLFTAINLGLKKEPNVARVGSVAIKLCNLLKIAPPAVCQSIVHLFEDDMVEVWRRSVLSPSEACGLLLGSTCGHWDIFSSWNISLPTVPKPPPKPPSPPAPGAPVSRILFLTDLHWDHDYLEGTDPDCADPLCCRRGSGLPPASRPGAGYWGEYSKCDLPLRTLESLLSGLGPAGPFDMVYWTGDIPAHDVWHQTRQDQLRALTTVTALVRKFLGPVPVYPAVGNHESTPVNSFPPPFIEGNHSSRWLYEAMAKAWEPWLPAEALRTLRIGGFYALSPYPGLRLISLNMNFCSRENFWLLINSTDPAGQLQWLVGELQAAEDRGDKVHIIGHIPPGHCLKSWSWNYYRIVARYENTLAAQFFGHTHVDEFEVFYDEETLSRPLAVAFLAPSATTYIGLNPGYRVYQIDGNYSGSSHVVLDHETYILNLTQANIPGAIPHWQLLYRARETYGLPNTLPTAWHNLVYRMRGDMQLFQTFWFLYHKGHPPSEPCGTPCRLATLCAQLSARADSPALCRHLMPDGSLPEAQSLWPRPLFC
#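 Steps: dispense placental human ASM, pin compound, wait 10 min at room temperature, add HMU-PC0 substrate at 9 uM final, incubate 60 min at 37 °C, add stop solution raising pH to 10, read fluorescence.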
# DT40 TDP1 CPT: qHTS for Inhibitors of human tyrosyl-DNA phosphodiesterase 1 (TDP1): qHTS in cells in presence of CPT. chicken DT40 Tdp1-/-;hTDP1 cells + 20 nM CPT, ATP luminescence, 48 h. Potency, µM (doses to about 46.2 µM), inactives show at the highest dose activity change, negative = growth inhibition, hits mostly inhibitors. 420,000 tested, 12% active. AID 686979, 2013; also: potency is read from the fitted curve at half-maximal effect; % is scaled to controls: 0 for no effect and ±100 for the full control effect; nearly all actives have a fitted effect of over 55% in size
#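 Cell growth measured by CellTiter-Glo luminescence after a minimum 48 h, 37 C compound exposure with 20 nM CPT in Tdp1-knockout DT40 cells stably expressing hTDP1, seeded 400/well; qHTS titration format.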
# TGFb SMAD3 inh: qHTS for Inhibitors of TGF-b; HepG2 CAGA-GFP TGF-b/SMAD3 reporter, GFP fluorescence, 18 h; TGF-beta stimulated, 500 pg/mL final; Potency, µM (highest dose often 46.1 µM), for inactives: top-dose activity, negative = inhibition, actives largely listed as inhibitors; 410,000 tested, 1.2% active; AID 588855, 2011; also: potency is read from the fitted curve at half-maximal effect; % is scaled to controls: 0 for no effect and ±100 for the full control effect; nearly all actives have a fitted effect of over 65% in size
#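 HEPG2 CAGA-GFP reporter cells (1000/well, DMEM with 1% FBS) received compounds, then recombinant TGF-beta at 500 pg/mL final for 18 hours at 37 degrees C. Per-cell GFP summed per well was normalised to unstimulated and stimulated DMSO controls before curve fitting.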
# Numbers without * were called inactive; i = inactive; ? = inconclusive; / = no result given; [ ] = remark or other dose. The list is not random: actives were taken first. Their share in the collection is about 19%. Unless noted, calls follow the shape of the dose curve; as a rule, active = well fitted curve in the direction sought with a large enough effect; inconclusive = small, poorly fitted or top-dose-only effect, or another doubt; inactive = no such curve, though single readings can be large; an effect the other way counts as inactive or inconclusive.
SMILES,HepG2 viability,TDP1 cell noCPT,IL1B secr inh,S-ASM inh,DT40 TDP1 CPT,TGFb SMAD3 inh
CC(=O)Nc1ccc(Nc2nc(Nc3ccc(Cl)cc3)nc(N3CCOCC3)n2)cc1,-26%,0.79µM*,/,/,1.3µM*,12%
C=C(C)Cn1c(CCCNC(=O)C(C)(C)C)nc2ccccc21,4%,23µM*,25,-1%,16µM*,-6%
C=CCn1c(SCC(=O)Nc2ccc(Cl)cn2)nnc1C1CC1,9%,19%,40,4%,29%,-3%
CC(C)Cn1c(CN(C)Cc2ccccc2)nc2c1c(=O)n(C)c(=O)n2C,-26%,7.3µM*,28,6%,6.5µM*,0%
O=[N+]([O-])c1ccc(N2CCN(C(=S)Nc3ccc(F)cc3)CC2)cc1,3%,5.8µM*,-4,-11%,5.2µM*,-25%
N#Cc1c(F)cccc1NCCCn1ccnc1,-8%,-13%,-4,5%,-13%,0%
Cc1cc(C)n2c(Nc3ccccc3)c(-c3ccccc3)nc2n1,-33%,?,/,/,16µM*,?
CC(=O)Nc1ccc(NC(=O)c2ccnn2C)cc1,-11%,-36%,-9,4%,-12%,9%
CCCCN1CC(COCc2ccccc2)Oc2cccc(OCc3ccc(OC)cc3)c2S1(=O)=O (centres undefined),2%,4.1µM*,15,/,5.8µM*,6%
COc1nc(N)nc2nc[nH]c12,7%,4%,-77*,5%,2%,10%
CC1(C)C2CCC(C2)C1(C)NC(=O)CNC1CCCCC1 (centres undefined),-7%,10µM*,?,1%,?,-10%
C/C(=N\NC(=O)c1c(C)nc2ccccn12)c1ccc(C(C)(C)C)cc1,-26%,12µM*,-1,-2%,18µM*,5%
CCOc1ccc(NC(=O)CN(C)C(=O)c2ccc(N3CCCCCC3)c([N+](=O)[O-])c2)cc1OCC,-4%,23µM*,-1,/,?,-12%
Cc1ccc(-c2nn(CC(=O)NC3CCCC3)c3c2cnc2ccc(F)cc23)cc1C,-3%,12µM*,/,/,?,0%
Cc1cccc(C)c1NC(=O)C(c1ccc(Cl)cc1Cl)N1CCCCC1 (centres undefined),2%,29µM*,?,-1%,18µM*,-3%
CCN1C(=O)C(CC(=O)Nc2ccc(OC)cc2)N(CCc2ccccc2)C1=S (centres undefined),5%,-20%,-76*,-6%,4%,-3%
Cc1cc(C)n(-c2nnc(NCc3ccc(Cl)cc3)nn2)n1,-103%,?,20,-9%,-14%,?
Cc1ccc(NC(=O)C(=O)NCCCN2CCOCC2)cc1C,-1%,5%,/,/,3%,0%
CCOC(=O)C1=C(CN2CCN(c3cc(C)ccc3C)CC2)NC(=O)NC1c1ccccc1 (centres undefined),-66%,18µM*,/,/,?,?
CC1(C)CCC(=O)N2CC[C@H]3C[C@H](OC(=O)Nc4ccccc4)C[C@@H]1[C@H]32,-13%,?,-18,1%,16µM*,-3%
CCOC(=O)c1[nH]c2ccc(OC)cc2c1NC(=S)N1CCN(c2ccccn2)CC1,-91%,-3%,13,4%,-6%,-1%
Cc1ccccc1OCCc1c(C)[nH]c(=S)[nH]c1=O,0%,0.82µM*,57,7%,1.5µM*,-15%
Clc1ccc(-c2c[n+](Cc3ccc(Cl)cc3Cl)c3n2CCCCC3)cc1,-27%,1.2µM*,-81*,-1%,1.2µM*,-23%
CC(C)CCC(CCN1CCCC1)c1ccc2c(c1)OCO2 (centres undefined),-161%,?,-70*,-1%,?,?
CCCCCCP(=O)(O)c1ccccc1,4%,4%,23,-1%,17%,1%
SMILES,HepG2 viability,TDP1 cell noCPT,IL1B secr inh,S-ASM inh,DT40 TDP1 CPT,TGFb SMAD3 inh
COc1ccccc1C(=O)n1nc(-c2ccco2)nc1NCc1ccc(Cl)cc1,7%,?,/,/,-22%,/
Cc1ccc(C(CNS(=O)(=O)c2ccc(F)cc2C)N2CCN(C)CC2)cc1 (centres undefined),-21%,?,-24,-5%,18µM*,-2%
CN1CCN(c2ncnc3ccc(-c4ccoc4)cc23)CC1,/,23µM*,/,/,12µM*,/
COc1ccc(-c2cc(C(=O)N/N=C/c3sccc3C)c3ccccc3n2)c(OC)c1,-23%,?,-9,4%,?,8%
COc1ccc(N2CCN(C(=O)CSc3nnnn3-c3ccc4c(c3)OCCO4)CC2)cc1,2%,?,-59*,2%,?,-4%
O=c1cc(C(F)(F)F)[nH]c2c(OC(F)(F)F)cccc12,-61%,?,-59*,-1%,-19%,?
CCOC(=O)c1c(C)[nH]c(CCC(=O)NCc2ccc(F)cc2)c1C,17%,?,/,/,-26%,-13%
CCCn1c(C(C)Nc2nc(-c3ccc(Cl)c([N+](=O)[O-])c3)cs2)nc2ccccc21 (centres undefined),1%,?,-16,-15%,23µM*,?
CC[C@@]12C(=O)N(c3cccc(Br)c3)C(=O)N1[C@H](c1cccc(C)c1)[C@@H]1C(=O)N(Cc3ccccc3)C(=O)[C@@H]12,-4%,?,-6,3%,?,-2%
CCCCN1C(Nc2ccccc2)=NC[C@@H]1C,-4%,-3%,11,7%,-16%,?
Cn1c(SCC2CCCO2)nnc1C1CCN(Cc2ccco2)CC1 (centres undefined),/,-5%,/,/,16%,/
N#Cc1c(/N=C/c2ccco2)oc(-c2ccccc2)c1-c1ccccc1,0%,?,-8,2%,?,-21%
CC1(c2ccc3ccccc3c2)NC(=O)N(CC(=O)N2CCN(c3ccccc3O)CC2)C1=O (centres undefined),0%,13µM*,i,-1%,?,?
O=c1c2cnn(-c3ccc(Cl)cc3)c2ncn1Cc1cccc(C(F)(F)F)c1,-1%,?,/,/,-18%,0%
O=C(N/N=C/c1ccc([N+](=O)[O-])o1)c1cc2c(ccc3ccccc32)o1,-19%,?,-13,-7%,10µM*,-8%
Cc1ccc(C(=O)NCc2ccc(N(C)C)cc2)cc1NC(=O)c1nsc2ccccc12,-13%,16µM*,/,/,?,-23%
